# Experimental data as given in PubChem BioAssay (EPA / NIEHS).
# Records with an inconclusive call do not appear. The source made the active and inactive calls. Rule for the calls, unless noted: active = hit-call score of the fitted dose curve at least 0.9, where 1 is the maximum; inconclusive = response in the unintended direction; inactive = score below 0.9.
# How the values were obtained:
# [1] = biological target: human Serotonin Transporter (SERT), SLC6A4 (gene 6532) (UniProt P31645); assay: NVS_TR_hSERT: NovaScreen (NVS) Transporter Assay for human Serotonin Transporter (SERT) (AID 2283372)
# Chain of human Serotonin Transporter (SERT), SLC6A4 (gene 6532) (P31645 whole entry, looked up): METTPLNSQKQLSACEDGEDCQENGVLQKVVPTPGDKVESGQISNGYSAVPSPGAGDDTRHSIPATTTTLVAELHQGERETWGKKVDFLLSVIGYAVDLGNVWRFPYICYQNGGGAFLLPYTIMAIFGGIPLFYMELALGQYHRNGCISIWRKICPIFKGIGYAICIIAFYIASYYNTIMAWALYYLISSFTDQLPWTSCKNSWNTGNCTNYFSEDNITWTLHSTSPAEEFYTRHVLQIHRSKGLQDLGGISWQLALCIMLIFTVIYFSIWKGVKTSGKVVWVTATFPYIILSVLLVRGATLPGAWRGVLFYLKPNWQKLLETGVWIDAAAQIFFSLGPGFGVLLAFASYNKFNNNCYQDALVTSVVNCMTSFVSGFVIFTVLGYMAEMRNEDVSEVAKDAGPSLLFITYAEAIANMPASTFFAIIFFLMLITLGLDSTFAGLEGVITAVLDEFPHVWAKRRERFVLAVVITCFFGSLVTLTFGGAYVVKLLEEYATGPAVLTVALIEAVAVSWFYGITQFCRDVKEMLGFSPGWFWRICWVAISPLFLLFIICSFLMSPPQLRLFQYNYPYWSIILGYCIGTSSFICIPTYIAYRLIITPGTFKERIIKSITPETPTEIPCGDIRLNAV
# How it was run: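 Radioligand binding to native SERT in human platelet membranes, read by filter-based scintillation counting 1 h after dosing. Primary screen in duplicate at 25 uM; actives followed up in concentration series; loss of signal versus DMSO baseline.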
# [2] = system: rat Norepinephrine Transporter (NET), gene 83511; assay: NVS_TR_rNET: NovaScreen (NVS) Transporter Assay for rat Norepinephrine Transporter (NET) (AID 2283373)
# How it was run: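 Rat forebrain membranes; radioligand binding measured by filter-based scintillation counting 1 hour after dosing. Loss of specific binding versus DMSO baseline scored; primary screen in duplicate at 25 uM, actives followed up in concentration series.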
# [3] = biological target: human Dopamine Transporter (DAT), SLC6A3 (gene 6531) (UniProt Q01959); assay: NVS_TR_hDAT: NovaScreen (NVS) Transporter Assay for human Dopamine Transporter (DAT) (AID 2283374);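 note: activity means loss of bound radioligand signal relative to DMSO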
# Chain of human Dopamine Transporter (DAT), SLC6A3 (gene 6531) (Q01959 whole entry, looked up): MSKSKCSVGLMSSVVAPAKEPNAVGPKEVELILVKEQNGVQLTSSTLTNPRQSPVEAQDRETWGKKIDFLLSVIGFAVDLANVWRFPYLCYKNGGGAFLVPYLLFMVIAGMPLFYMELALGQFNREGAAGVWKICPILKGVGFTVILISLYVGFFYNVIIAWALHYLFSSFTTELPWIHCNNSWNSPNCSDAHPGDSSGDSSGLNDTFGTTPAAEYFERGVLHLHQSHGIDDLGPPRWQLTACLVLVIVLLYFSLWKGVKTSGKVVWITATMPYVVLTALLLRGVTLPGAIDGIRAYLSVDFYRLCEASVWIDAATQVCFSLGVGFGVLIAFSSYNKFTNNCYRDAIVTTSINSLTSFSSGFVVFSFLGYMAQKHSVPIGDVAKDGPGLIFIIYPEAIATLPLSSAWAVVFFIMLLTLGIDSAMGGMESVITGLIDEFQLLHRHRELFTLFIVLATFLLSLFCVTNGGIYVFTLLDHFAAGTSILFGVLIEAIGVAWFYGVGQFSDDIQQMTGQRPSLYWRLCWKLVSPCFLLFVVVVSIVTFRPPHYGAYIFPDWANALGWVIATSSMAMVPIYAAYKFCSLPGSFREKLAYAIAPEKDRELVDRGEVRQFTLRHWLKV
# How it was run: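 Test chemicals were first screened in duplicate at 25 uM, with actives retested as concentration series. Displacement of a specific radioligand from cell-free human dopamine transporter was measured after 1 h by filtration and scintillation counting.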
# [4] = biological target: rat Serotonin Transporter (SERT), Slc6a4 (gene 25553) (UniProt P31652); assay: NVS_TR_rSERT: NovaScreen (NVS) Transporter Assay for rat Serotonin Transporter (SERT) (AID 2283375)
# Chain of rat Serotonin Transporter (SERT), Slc6a4 (gene 25553) (P31652 whole entry, looked up): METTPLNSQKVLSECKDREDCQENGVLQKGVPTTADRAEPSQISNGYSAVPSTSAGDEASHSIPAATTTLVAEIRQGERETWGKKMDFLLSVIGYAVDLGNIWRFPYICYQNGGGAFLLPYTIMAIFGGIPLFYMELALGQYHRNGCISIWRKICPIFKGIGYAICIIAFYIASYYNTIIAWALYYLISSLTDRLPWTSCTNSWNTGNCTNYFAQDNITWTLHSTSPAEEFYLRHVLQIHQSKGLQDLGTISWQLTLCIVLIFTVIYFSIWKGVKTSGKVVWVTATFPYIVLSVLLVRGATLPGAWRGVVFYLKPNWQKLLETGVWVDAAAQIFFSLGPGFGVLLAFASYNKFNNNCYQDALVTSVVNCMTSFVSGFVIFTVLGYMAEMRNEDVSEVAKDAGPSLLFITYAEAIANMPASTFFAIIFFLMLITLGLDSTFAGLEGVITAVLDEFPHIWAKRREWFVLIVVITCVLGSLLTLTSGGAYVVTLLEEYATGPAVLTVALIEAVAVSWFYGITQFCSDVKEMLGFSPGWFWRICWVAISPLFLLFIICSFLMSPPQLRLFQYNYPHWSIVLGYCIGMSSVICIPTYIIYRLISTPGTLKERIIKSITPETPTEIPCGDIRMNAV
# How it was run: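 Rat forebrain membranes were incubated with test chemical for 1 hour; radioligand binding to SERT was measured by filter-based scintillation counting. Primary screen ran in duplicate at 25 uM, with actives followed up in concentration series; DMSO served as negative control.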
# [5] = biological target: human Norepinephrine Transporter (NET), SLC6A2 (gene 6530) (UniProt P23975); assay: NVS_TR_hNET: NovaScreen (NVS) Transporter Assay for human Norepinephrine Transporter (NET) (AID 2283377);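 note: cell-free membrane protein extracted from CHO cells expressing human NET; displacement of radioligand from human NET seen as loss of scintillation signal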
# Chain of human Norepinephrine Transporter (NET), SLC6A2 (gene 6530) (P23975 whole entry, looked up): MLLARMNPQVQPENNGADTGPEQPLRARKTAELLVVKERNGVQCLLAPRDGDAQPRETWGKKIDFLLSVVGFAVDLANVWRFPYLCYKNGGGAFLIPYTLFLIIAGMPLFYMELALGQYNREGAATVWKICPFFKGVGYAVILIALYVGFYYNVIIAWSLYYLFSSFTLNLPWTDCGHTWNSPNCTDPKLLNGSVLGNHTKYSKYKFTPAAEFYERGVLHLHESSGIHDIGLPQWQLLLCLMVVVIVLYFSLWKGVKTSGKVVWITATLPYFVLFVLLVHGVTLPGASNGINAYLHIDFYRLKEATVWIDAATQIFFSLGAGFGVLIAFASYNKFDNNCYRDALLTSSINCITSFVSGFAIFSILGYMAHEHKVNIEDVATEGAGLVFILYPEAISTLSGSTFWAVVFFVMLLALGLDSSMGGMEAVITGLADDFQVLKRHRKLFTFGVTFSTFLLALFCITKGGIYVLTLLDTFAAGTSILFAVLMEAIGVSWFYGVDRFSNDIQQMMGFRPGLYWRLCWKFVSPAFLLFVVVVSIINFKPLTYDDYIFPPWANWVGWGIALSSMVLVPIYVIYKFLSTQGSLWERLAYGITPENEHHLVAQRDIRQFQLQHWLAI
# How it was run: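 Scintillation counts of filter-retained radioligand served as the readout, taken 1 h post-dosing in a cell-free CHO-derived system. Test chemicals ran first at 25 uM in duplicate; confirmed hits were retested across concentrations.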
# [6] = biological target: Estrogen receptor beta (Homo sapiens) (UniProt Q92731); assay: OT_ER_ERbERb_1440: Odyssey Thera (OT) 24-hour HEK293T Protein-Complementation Assay for Estrogen Receptor-beta/-beta Homodimer (AID 2283380);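 note: fluorescence gain from ER beta LBD homodimer complementation read by laser scanning cytometry; scored as signal increase over DMSO baseline for both agonists and antagonists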
# Chain of Estrogen receptor beta (Homo sapiens) (Q92731 whole entry, looked up, the tested form may be a part): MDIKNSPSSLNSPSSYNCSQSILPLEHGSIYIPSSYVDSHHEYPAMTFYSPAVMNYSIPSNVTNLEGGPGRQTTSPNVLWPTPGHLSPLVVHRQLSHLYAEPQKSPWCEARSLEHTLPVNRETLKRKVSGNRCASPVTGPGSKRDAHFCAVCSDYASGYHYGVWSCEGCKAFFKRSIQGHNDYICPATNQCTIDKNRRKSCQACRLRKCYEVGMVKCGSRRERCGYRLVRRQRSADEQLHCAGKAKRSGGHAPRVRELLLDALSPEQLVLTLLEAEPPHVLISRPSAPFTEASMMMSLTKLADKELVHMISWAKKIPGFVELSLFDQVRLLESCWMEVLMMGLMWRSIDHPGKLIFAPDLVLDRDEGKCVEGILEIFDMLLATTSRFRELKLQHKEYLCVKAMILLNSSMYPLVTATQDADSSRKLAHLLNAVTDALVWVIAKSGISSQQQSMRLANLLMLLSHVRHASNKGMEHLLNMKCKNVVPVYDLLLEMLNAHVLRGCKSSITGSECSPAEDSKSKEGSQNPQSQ
# How it was run: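 Fluorescence increase, nuclear for agonists or whole-cell for antagonists, relative to DMSO vehicle, quantified by laser scanning cytometer after fixation and Draq5 staining. Readout from 24 h treatment of HEK293T cells carrying complementation-paired ER beta LBD (aa 310-547).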
# [7] = biological target: Estrogen receptor (Homo sapiens) (UniProt P03372); assay: OT_ERa_GFPERaERE_0480: Odyssey Thera (OT) 8-hour HeLa Transcription Induction Assay for Estrogen Receptor (AID 2283381; active = hit-call score of the fitted dose curve at least 0.9, where 1 is the maximum; inactive = score below 0.9)
# Chain of Estrogen receptor (Homo sapiens) (P03372 whole entry, looked up): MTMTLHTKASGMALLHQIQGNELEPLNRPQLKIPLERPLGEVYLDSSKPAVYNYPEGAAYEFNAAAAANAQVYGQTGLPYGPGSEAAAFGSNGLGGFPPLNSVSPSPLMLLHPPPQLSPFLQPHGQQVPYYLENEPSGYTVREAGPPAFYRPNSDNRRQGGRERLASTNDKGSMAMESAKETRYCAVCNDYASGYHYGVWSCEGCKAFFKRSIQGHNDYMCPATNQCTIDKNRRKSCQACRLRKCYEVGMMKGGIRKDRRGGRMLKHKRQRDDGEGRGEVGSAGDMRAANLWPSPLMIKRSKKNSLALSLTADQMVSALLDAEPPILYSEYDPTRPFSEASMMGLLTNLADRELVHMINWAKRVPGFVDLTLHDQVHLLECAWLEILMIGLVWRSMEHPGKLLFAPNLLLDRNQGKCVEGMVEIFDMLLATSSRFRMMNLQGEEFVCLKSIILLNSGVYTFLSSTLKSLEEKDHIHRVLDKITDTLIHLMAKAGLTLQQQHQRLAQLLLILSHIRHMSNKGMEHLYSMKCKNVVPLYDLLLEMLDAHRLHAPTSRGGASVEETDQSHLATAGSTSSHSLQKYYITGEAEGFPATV
# How it was run: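 Cells (HeLa) receive compound; after 8 h, reporter fluorescence is imaged and quantified by high-content analysis. Gain-of-signal relative to DMSO gives the endpoint.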
# [8] = biological target: Estrogen receptor (Homo sapiens) (UniProt P03372); assay: OT_ERa_GFPERaERE_0120: Odyssey Thera (OT) 2-hour HeLa Transcription Induction Assay for Estrogen Receptor (AID 2283382)
# How it was run: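 Measures ESR1 pathway reporter gain-of-signal in HeLa cells after a 2-hour treatment, detected as fluorescent protein induction by microscopy, DMSO as baseline.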
smiles,measurement,setting,value
Cc1[nH]cnc1C[C@H]1CCc2c(C)c3ccccc3n2C1=O,AC50,[1],8.03 µM (active)
same,AC50,[2],8.58 µM (active)
same,AC50,[3],11.6 µM (active)
same,AC50,[4],7.59 µM (active)
same,AC50,[5],7.21 µM (active)
same,outcome,[6],inactive
CCN(C(=O)c1cc(C)cc(OC[C@H](C)Nc2ccncc2)c1)C(C)C,outcome,[6],inactive
CCCCCCCCO,outcome,[6],inactive
same,outcome,[7],inactive
same,outcome,[8],inactive
Cc1c(-c2cccnc2)c2ccccc2n1CCCCC(=O)O,outcome,[6],inactive
NC(=O)NO,outcome,[6],inactive
O=C(O)c1cc(N=Nc2ccc(S(=O)(=O)Nc3ccccn3)cc2)ccc1O,outcome,[6],inactive
Cc1ccc(S(=O)(=O)O)cc1C,outcome,[7],inactive
same,outcome,[8],inactive
O=c1n(CC2CO2)c(=O)n(CC2CO2)c(=O)n1CC1CO1 (stereo not given),outcome,[6],inactive
same,outcome,[7],inactive
same,outcome,[8],inactive
CC(C)(O)c1coc(S(=O)(=O)NC(=O)Nc2c3c(cc4c2CCC4)CCC3)c1,outcome,[6],inactive
CC(C)CCCCCCOC(=O)c1ccc(C(=O)OCCCCCCC(C)C)c(C(=O)OCCCCCCC(C)C)c1,outcome,[6],inactive
COC(=O)c1c(Cl)c(Cl)c(C(=O)OC)c(Cl)c1Cl,outcome,[6],inactive
same,outcome,[7],inactive
same,outcome,[8],inactive
Clc1nc(Cl)c(Cl)c(Cl)c1Cl,outcome,[6],inactive
COC(=O)CC(=O)OC,outcome,[6],inactive
same,outcome,[7],inactive
same,outcome,[8],inactive
CCCCC(CC)COC(=O)CCCCCCCCC(=O)OCC(CC)CCCC (stereo not given),outcome,[7],inactive
same,outcome,[8],inactive
O=C1CCCCCN1,outcome,[6],inactive
CC(C)=CCCC(C)=CC=O,outcome,[6],inactive
same,outcome,[7],inactive
same,outcome,[8],inactive
O=P(OC(CCl)CCl)(OC(CCl)CCl)OC(CCl)CCl,outcome,[6],inactive
same,outcome,[7],inactive
same,outcome,[8],inactive
C=CCCCCCCCCC(=O)O,outcome,[6],inactive
same,outcome,[7],inactive
same,outcome,[8],inactive
COc1ccc(/C=C/S(=O)(=O)NC(=O)c2ccc(C)cc2Cl)cc1,outcome,[6],inactive
Cn1cnc([N+](=O)[O-])c1Sc1ncnc2nc[nH]c12,outcome,[6],inactive
same,outcome,[7],inactive
same,outcome,[8],inactive
C=CC(=C)CCC=C(C)C,outcome,[6],inactive
same,outcome,[7],inactive
same,outcome,[8],inactive
CC(=O)OC[C@H]1O[C@@](COC(C)=O)(O[C@H]2O[C@H](COC(C)=O)[C@@H](OC(C)=O)[C@H](OC(C)=O)[C@H]2OC(C)=O)[C@@H](OC(C)=O)[C@@H]1OC(C)=O,outcome,[6],inactive
CCOCCOCCOCCO,outcome,[6],inactive
CC(O)CN(CCN(CC(C)O)CC(C)O)CC(C)O (stereo not given),outcome,[6],inactive
O=C(NS(=O)(=O)/C=C/c1ccccc1)c1ccc(F)cc1Cl,outcome,[6],inactive
same,outcome,[7],inactive
same,outcome,[8],inactive
COc1ccc(-n2nc(C(F)F)cc2-c2ccc(S(C)=O)cc2)cc1 (stereo not given),outcome,[7],inactive
same,outcome,[8],inactive
CC[C@H](C)C(=O)O[C@H]1C[C@@H](C)C=C2C=C[C@H](C)[C@H](CC[C@@H]3C[C@@H](O)CC(=O)O3)[C@H]21,outcome,[6],inactive
same,outcome,[7],inactive
same,outcome,[8],inactive
COC(=O)c1ccccc1O,outcome,[6],inactive
same,outcome,[7],inactive
same,outcome,[8],inactive
